Source: PubChem BioAssay AID565 (University of Pittsburgh Molecular Library Screening Center, 2006)
Out of some 65,000 compounds screened, about 1,200 (1.8%) were called active. Shown is part of a subset that was picked to be rich in actives. A number with no mark means an inactive call. No stated cut-off is given here; in the data, active means inhibition above about 50%; inactive means the rest.

The molecules below were run against Gag-Pol polyprotein (Human immunodeficiency virus type 1 group M subtype B (isolate HXB2)) (UniProt P04585) (assay: HIV-1 RT RNase H inhibitors, primary screen, biochemical, fluorescence (AID 565)). Conditions: RT-RNase H RNA/DNA duplex cleavage, at 10 µM, hits give high values.

Compound | inhibition
CC(=O)Oc1ccc(C)cc1N1C(=O)c2ccc(C(=O)O)cc2C1=O | -4.48%
CCC(C)Sc1nc2c(c(=O)[nH]c(=O)n2C)n1CC(O)COc1cccc2ccccc12 (configuration not stated) | 76.5% (active)
COc1ccc(C(=O)Nc2c(N)nc(SCC(=O)N3CCC(C)CC3)[nH]c2=O)cc1OC | -4.95%
COc1ccc(-c2n[nH]c(C)c2-c2ccc(OC)c(OC)c2)c(O)c1 | 3.91%
COc1ccc(CCNC(=O)c2cc3sccc3n2C)cc1OC | -5.6%
Cc1ccc(Nc2nc(CSc3nnnn3-c3ccccc3)cc(=O)[nH]2)cc1 | 2.45%
COc1cc(C2C(C(=O)c3ccc(C)o3)=C(O)C(=O)N2Cc2cccnc2)ccc1O (configuration not stated) | 5.97%
CCCc1[nH]nc2c1C(C1CC=CCC1)C(C#N)=C(N)O2 (configuration not stated) | -53.6%
Cc1ccnc(N2CCCC(C(=O)Nc3cc(F)ccc3C)C2)n1 (configuration not stated) | 58.3% (active)
Fc1ccc(OCc2nn3c(Cn4nnc5ccccc54)nnc3s2)cc1 | 77.8% (active)
CCOC(=O)c1ccc(CS(=O)c2ccc(Cl)cc2)o1 (configuration not stated) | -8.12%
O=C(Nc1nc(-c2ccncc2)cs1)C1COc2ccccc2O1 (configuration not stated) | 83.8% (active)
Cc1cccc(C(=O)Nc2ccc(CC(=O)O)cc2)c1 | -3.58%
COC(=O)C(C)Sc1nc2c(c(=O)n(C)c(=O)n2C)n1Cc1cccc(C)c1 (configuration not stated) | 8.94%
O=C(NCc1ccccn1)c1cc2ccccc2oc1=O | -3.63%
CCN(CC)c1ccc2cc(C(=O)O)c(=O)oc2c1 | -8.5%
c1ccc(Cc2nn3c(Cn4cnc5ccccc54)nnc3s2)cc1 | 82.6% (active)
Cn1c(CNc2nc(-c3ccccc3)cs2)nnc1SCC(=O)c1ccccc1 | -5.65%
O=C(O)C1CCCN(S(=O)(=O)c2cccc3cccnc23)C1 (configuration not stated) | -3.84%
CCOc1ncccc1C(=O)OCc1cn2cc(Cl)ccc2n1 | -19.9%
COc1cc2c(cc1NC(=O)CN1CCN(S(=O)(=O)c3ccc(F)cc3)CC1)oc1ccccc12 | 56.4% (active)
COc1ccc(CNC(=O)c2cc3c(=O)n4ccccc4nc3n(CC3CCCO3)c2=N)cc1 (configuration not stated) | -18.1%
O=C(CN1C(=O)CSc2ncccc21)N1CCOCC1 | -4.9%
OC1CN=C2Sc3ccccc3N2C1 (configuration not stated) | -8.76%

Compound | inhibition
COC(=O)Nc1nc2ccc(Sc3ccccc3)cc2[nH]1 | 82.8% (active)
O=C(O)CCC(=O)N(Cc1cccs1)Cc1cccs1 | 4.03%
COc1ccc(-c2nc(CS(=O)CC(=O)NCc3ccccn3)c(C)o2)cc1 (configuration not stated) | 2.69%
COc1ccccc1NC(=O)CSc1nc2sc(C)c(C)c2c(=O)n1Cc1ccco1 | 9.92%
CCCCn1c(SCc2ncc(-c3ccccc3)o2)nc2cc(S(N)(=O)=O)ccc21 | -15.2%
Cc1cc(C)c(C#N)c(SCc2ccccc2C(=O)O)n1 | -5.35%
Oc1ccc2nc(Cc3ccccc3)[nH]c2c1 | -7.13%
O=S(=O)(c1ccc2ccccc2c1)N1CCN(S(=O)(=O)N2CCOCC2)CC1 | -6.43%
Cc1noc(C)c1CSc1nc2cc(S(=O)(=O)N3CCOCC3)ccc2o1 | 86.2% (active)
COc1ccc(N2CCN(C(=O)CSc3nc4cc(OC)c(OC)cc4cc3C#N)CC2)cc1 | 36.4%
Cc1ccc(-n2c(N)c(C(=O)N3CCOCC3)sc2=S)c(C)c1 | 79.7% (active)
Fc1ccccc1OCCSc1nc2ccccc2o1 | -31.7%
CCN(CC)CCN1C(=O)C(=O)/C(=C(/O)c2ccc(OC)c(OC)c2)C1c1ccccn1 (configuration not stated) | 5.17%
CCSc1nc(=S)n(CC)c(C)c1C(C)=O | -6.33%
C#CCN1C(=O)C(O)(CC(=O)c2cc(OC)ccc2OC)c2ccccc21 (configuration not stated) | -25.6%
Cn1nnc(NC(=O)CSc2ncn[nH]2)n1 | -0.52%
CCOC(=O)c1sc(=S)n2c1[nH]c(=O)c1ccc(C(=O)OC)cc12 | 93.6% (active)
c1ccc2c(c1)OCC(CNc1ncnc3nc[nH]c13)O2 (configuration not stated) | -8.18%
CCC(=NC1CC(C)(C)NC(C)(C)C1)C1=C(O)CC(C)(C)CC1=O | -6.23%
Cc1ccc(C(=O)CSc2nnc(Cn3nnc4ccccc43)n2C)cc1 | -1.04%
CC(C)(C)c1cc(C(=O)NCc2cccnc2)ccn1 | 3.16%
Cc1cccc(N=C2NC(=O)CS2)c1C | -0.31%
Cc1ccc(C(=O)COc2cccc(NC(=O)c3ccco3)c2)cc1 | 9.47%
